In the supplement of paper PMC8047044 one finds neurite formation score data, which are given here for 40 compounds.

In the test the test system is Neuro-2a. Description: neurite formation score, plate-normalized to DMSO control mean 5.04 (score (0-8 scale)); higher = more or longer neurites. Conditions: 1 µM. As to the method: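 Neuro-2a mouse neuroblastoma cells in PLL-coated 96-well plates were pre-treated for 1 h in DMEM(+) with each kinase inhibitor at 1 µM, then switched to serum-free DMEM(-) with inhibitor to induce neurite outgrowth and fixed about 2-3 h later. Three blinded observers scored neurite formation from 0 (no neurites) to 8 (long neurites on almost all cells).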
For `Nc1nc(Nc2ccc(S(N)(=O)=O)cc2)nn1C(=O)c1c(F)cccc1F`, the neurite formation score came out at 5.02.

For `O=C(c1ccc(F)c(F)c1Nc1ccc(I)cc1F)N1CC(O)([C@@H]2CCCCN2)C1` [Cobimetinib], the neurite formation score worked out at 3.24.

`CCOc1cc2ncc(C#N)c(Nc3ccc(OCc4ccccn4)c(Cl)c3)c2cc1NC(=O)/C=C/CN(C)C` [Neratinib (HKI-272)] gave a neurite formation score of 3.47.

The compound `CCN1C(=CC(C)=O)Sc2ccc(OC)cc21` gave a neurite formation score of 4.96.

As for `Cc1cccc(CC(=O)N2CCc3c2ccc(-c2cn(C)c4ncnc(N)c24)c3F)n1`, the neurite formation score worked out at 4.21.

Take `CCCCCCCCCCCCCCCCCCOP(=O)([O-])OC1CC[N+](C)(C)CC1` [Perifosine]: the neurite formation score is 4.57.

As to `CCS(=O)(=O)N1CCN(c2ccc(Nc3ncc(C(N)=O)c(NC4CC4)n3)cc2)CC1`, the neurite formation score is 4.54.

As to `C=CC(=O)Nc1cc(Nc2nccc(-c3cn(C)c4ccccc34)n2)c(OC)cc1N(C)CCN(C)C`, the neurite formation score was found to be 5.14.

The compound `C[C@@H](Oc1ccc2[nH]nc(/C=C/c3cnn(CCO)c3)c2c1)c1c(Cl)cncc1Cl` came in with a neurite formation score of 1.02.

For the compound `O=[N+]([O-])c1ccc(-c2nc(-c3ccc(F)cc3)c(-c3ccncc3)[nH]2)cc1`, the neurite formation score stood at 3.96.

In turn, `COc1cc2ncnc(Nc3ccc(F)c(Cl)c3)c2cc1OCCCN1CCOCC1` [Gefitinib (ZD1839)] returned a neurite formation score of 4.24.

`O=C1NC(=O)[C@@H](c2cn3c4c(cccc24)CCC3)[C@@H]1c1c[nH]c2ccccc12` [Tivantinib (ARQ 197)] displayed a neurite formation score of 0.236.

The compound `COc1cc2ncnc(Nc3ccc(F)c(Cl)c3)c2cc1NC(=O)/C=C/CN1CCCCC1` came in with a neurite formation score of 4.9.

Compound `Cc1ccc2c(Nc3ccc(Cl)cc3)nccc2c1Nc1ncccc1-c1ncnc2nc[nH]c12` [B-Raf inhibitor 1] returned a neurite formation score of 2.47.

Take `COc1cc(F)c(F)c(Nc2ccc(I)cc2F)c1NS(=O)(=O)C1(C[C@H](O)CO)CC1` [Refametinib]: the neurite formation score amounted to 4.14.

For `NC(=O)c1ccc(N(C(N)=O)c2c(F)cccc2F)nc1-c1ccc(F)cc1F`, the neurite formation score turned out to be 4.63.

Compound `CC(C)(C#N)c1ccc(N2C(=O)OCc3cnc4ccc(-c5cnc6ccccc6c5)cc4c32)cc1` came in with a neurite formation score of 3.63.

As for `COC(=O)Nc1nc2cc(C(=O)c3cccs3)ccc2[nH]1` [Nocodazole], the neurite formation score was 1.29.

In the case of `Cc1ccc(C(=O)Nc2ccc(CN3CCN(C)CC3)c(C(F)(F)F)c2)cc1C#Cc1cnc2[nH]ncc2c1`, the neurite formation score worked out at 0.626.

`Cc1[nH]c(/C=C2\C(=O)Nc3ccc(S(=O)(=O)N(C)c4cccc(Cl)c4)cc32)c(C)c1C(=O)N1CCN(C)CC1` displayed a neurite formation score of 3.57.

In turn, `COc1cc2c(c(OC)c1OC)-c1c(cc3c(c1OC)OCO3)CC(C)C(C)C2` (stereo not given) [Schizandrin B] had a neurite formation score of 4.88.

Regarding `O=c1c(-c2ccc(O)cc2)coc2cc(O)cc(O)c12` [Genistein], the neurite formation score is 4.57.

The compound `CCCCCCCCCCCCCCCCOP(=O)([O-])OCC[N+](C)(C)C` [Miltefosine] gave a neurite formation score of 5.63.

Compound `N#Cc1c(O)c2c(-c3ccc(-c4ccccc4O)cc3)csc2[nH]c1=O` showed a neurite formation score of 5.69.

Take `N#CCNC(=O)c1ccc(-c2ccnc(Nc3ccc(N4CCOCC4)cc3)n2)cc1`: the neurite formation score was determined as 4.69.

`Cc1c(Cn2c(C)nc3c(C(=O)O)cc(N4CCOCC4)cc32)cccc1C(F)(F)F` came in with a neurite formation score of 4.88.

The compound `Oc1cc(O)cc(/C=C/c2ccc(O)c(O)c2)c1` [Piceatannol] returned a neurite formation score of 4.88.

`C=CC(=O)Nc1cccc(Oc2nc(Nc3ccc(N4CCN(C)CC4)cc3)ncc2Cl)c1` had a neurite formation score of 5.96.

Regarding `CC[C@@H]1C(=O)N(C)c2cnc(Nc3ccc(C(=O)NC4CCN(C)CC4)cc3OC)nc2N1C1CCCC1`, the neurite formation score came to 5.02.

For the compound `N#C/C(=C\c1ccc(O)c(O)c1)C(=O)NCc1ccccc1`, the neurite formation score is 4.02.

Compound `Fc1cc(-c2cccc3ncc(-c4cnn(C5CCNCC5)c4)nc23)cc(F)c1CN1CCOCC1` showed a neurite formation score of 4.47.

Regarding `CC(C)c1cc(CNc2nc(Nc3cc(C4CC4)[nH]n3)cc(N3CCN(C)CC3)n2)on1`, the neurite formation score was determined as 0.692.

`O=C1NCCCc2c1oc1ccc(O)cc21` yielded a neurite formation score of 5.29.

On to `COc1ccc(CNc2nc(N(CCO)CCO)nc3c2ncn3C(C)C)cc1`, for which the neurite formation score turned out to be 5.57.

For `CC(C)c1cnn2c(NCc3ccccc3)cc(NCCCCCCN)nc12`, the neurite formation score was 4.57.

The compound `COc1cc2ncnc(Nc3cccc(Cl)c3)c2cc1OC` had a neurite formation score of 3.57.

Compound `O=C(NC[C@H](O)CO)c1ccncc1Nc1ccc(I)cc1F` had a neurite formation score of 3.9.

As for `Nc1nccc(Oc2ccc(NC(=O)c3c[nH]cc(-c4ccc(F)cc4)c3=O)cc2F)c1Cl`, the neurite formation score stood at 3.96.

For `c1cc(-c2cnn3cc(-c4ccc(OCCN5CCCCC5)cc4)cnc23)ccn1` [Dorsomorphin 2HCl], the neurite formation score came to 4.96.

`Cc1cc(CN2CCN(c3c(Br)cnc4nc(-c5ccc(N6CCN(C)CC6)cc5)[nH]c34)CC2)no1` came in with a neurite formation score of 4.47.
